Laboratory results taken from the supplement of paper PMC13380429.

Test system: Vero E6 infected with SARS-CoV-2
Test: inhibition of SARS-CoV-2 cytopathic effect; higher = more antiviral protection, active = above 15
Details: 48 h

Measured: inhibition of SARS-CoV-2 cytopathic effect

Cc1ccc(C(=O)Nc2ccc(S(=O)(=O)O)c3cc(S(=O)(=O)O)cc(S(=O)(=O)O)c23)cc1NC(=O)c1cccc(NC(=O)Nc2cccc(C(=O)Nc3cc(C(=O)Nc4ccc(S(=O)(=O)O)c5cc(S(=O)(=O)O)cc(S(=O)(=O)O)c45)ccc3C)c2)c1 [suramin]
inactive: 1 nM 0.16% | 8.33 nM 0.17% | 100 nM 0.66% | 833.33 nM -0.75% | 10000 nM 1.44%

Nc1nc(N)c2nc(-c3cccc(O)c3)cnc2n1
inactive: 1 nM -0.93% | 8.33 nM -0.26% | 100 nM 0.04% | 833.33 nM -0.48% | 10000 nM -1.39%

COc1ccc2[nH]c([S+]([O-])Cc3ncc(C)c(OC)c3C)nc2n1 (stereo not given) [tenatoprazole]
inactive: 1 nM -9.92% | 8.33 nM -12.8% | 100 nM -7.87% | 833.33 nM -11.3% | 10000 nM 2.26%

COc1ccsc1CNCC[C@@]1(c2ccccn2)CCOC2(CCCC2)C1
inactive: 1 nM -2.56% | 8.33 nM 3.9% | 100 nM 0.92% | 833.33 nM 1.29% | 10000 nM -0.28%

C[C@@H](NCc1cc(Br)cc2nc(O)c(O)nc12)P(=O)(O)O
inactive: 1 nM -0.47% | 8.33 nM 3.65% | 100 nM -0.39% | 833.33 nM -1.72% | 10000 nM -3.97%

O=C1CC2(CCCC2)CC(=O)N1CCNC[C@H]1COc2ccccc2O1
inactive: 1 nM -0.99% | 8.33 nM -2.08% | 100 nM -0.87% | 833.33 nM 0.95% | 10000 nM -2.14%

Cc1nc(=O)c2cc(CN(C)c3ccc(C(=O)N[C@@H](CCC(=O)O)C(=O)O)s3)ccc2[nH]1 [raltitrexed]
inactive: 1 nM -0.77% | 8.33 nM 5.47% | 100 nM 1.2% | 833.33 nM -4.47% | 10000 nM -1.82%

COc1ccc(-c2nc(-c3ccc(-c4cccc(Cl)c4)o3)[nH]c2-c2ccc(OC)cc2)cc1 [neurodazine]
inactive: 1 nM 0.83% | 8.33 nM -0.31% | 100 nM 4.87% | 833.33 nM 5.51% | 10000 nM 1.25%

Nc1ccn(C[C@@H](CO)OCP(=O)(O)O)c(=O)n1 [cidofovir]
inactive: 1 nM -0.38% | 8.33 nM 0.11% | 100 nM -1.45% | 833.33 nM -1.91% | 10000 nM -2.8%

Cc1cccc(Nc2ccncc2S(=O)(=O)NC(=O)NC(C)C)c1 [torasemide]
inactive: 1 nM -0.3% | 8.33 nM -0.37% | 100 nM -0.51% | 833.33 nM -1.03% | 10000 nM -1.02%

CCC(=O)OCC(=O)[C@@]1(OC(=O)CC)[C@@H](C)C[C@H]2[C@@H]3CCC4=CC(=O)C=C[C@]4(C)[C@@]3(F)[C@@H](O)C[C@@]21C
inactive: 1 nM -0.73% | 8.33 nM 0.98% | 100 nM -1.61% | 833.33 nM 0.59% | 10000 nM -0.08%

O=C1c2ccccc2C(=O)C1c1ccc(Br)cc1 [bromindione]
inactive: 1 nM -0.87% | 8.33 nM 2.1% | 100 nM -2.65% | 833.33 nM 1.04% | 10000 nM 0.05%

O=C(NCCCN1CCC2(CC1)OCc1ccccc12)[C@H]1CCCN1Cc1ccccc1
inactive: 1 nM -4.44% | 8.33 nM -4.12% | 100 nM -5.12% | 833.33 nM -1.81% | 10000 nM 0.56%

O=C1C(=Cc2cccnc2)C(=O)c2ccccc21
inactive: 1 nM 1.43% | 8.33 nM 1% | 100 nM 3.58% | 833.33 nM 5.97% | 10000 nM 5.97%

CC#CC(=O)N1CCC[C@H]1c1nc(-c2ccc(C(=O)Nc3ccccn3)cc2)c2c(N)nccn12 [acalabrutinib]
inactive: 1 nM 2.14% | 8.33 nM -0.44% | 100 nM 0.31% | 833.33 nM -0.11% | 10000 nM -0.34%

CCCCC1=NC2(CCCC2)C(=O)N1Cc1ccc(-c2ccccc2-c2nnn[nH]2)cc1 [irbesartan]
inactive: 1 nM -1.49% | 8.33 nM -0.93% | 100 nM 0.89% | 833.33 nM 1.9% | 10000 nM 0.85%

CN1C(C(=O)Nc2ccccn2)=C(O)c2ccccc2S1(=O)=O [piroxicam]
inactive: 1 nM 0.3% | 8.33 nM -0.73% | 100 nM 0.15% | 833.33 nM 0.8% | 10000 nM 1.41%

C[C@@H]1C(=O)O[C@H]2C[C@@]34[C@H]5C[C@@H](C(C)(C)C)[C@]36[C@@H](OC(=O)[C@@H]6O)O[C@@]4(C(=O)O5)[C@]21O [Ginkgolide A]
inactive: 1 nM 3.54% | 8.33 nM 2.25% | 100 nM 2.7% | 833.33 nM 1.3% | 10000 nM -1.89%
